“And” between values parts separate entries of the source, which are not always exact repeats. Equal entries are not always repeated.
What was measured:
Neuro-2a [1] = assay: neurite formation score, plate-normalized to DMSO control mean 5.04 (score (0-8 scale)); higher = more or longer neurites; conditions: 1 µM
Experimental: (§1)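 Neuro-2a mouse neuroblastoma cells in PLL-coated 96-well plates were pre-treated for 1 h in DMEM(+) with each kinase inhibitor at 1 µM, then switched to serum-free DMEM(-) with inhibitor to induce neurite outgrowth and fixed about 2-3 h later. Three blinded observers scored neurite formation from 0 (no neurites) to 8 (long neurites on almost all cells).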

Neuro-2a [2] = assay: as above; conditions: 0.1 µM
Experimental: as §1, with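 “at 0.1” for “at 1”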

`Cc1nc(Nc2ncc(C(=O)Nc3c(C)cccc3Cl)s2)cc(N2CCN(CCO)CC2)n1` was tested, and the neurite formation score (Neuro-2a [1]) was 1.57 and the neurite formation score (Neuro-2a [2]) was 2.38.

Compound `CNC(=O)Nc1ccc(-c2nc(N3CC4CCC(C3)O4)c3cnn(C4CCC5(CC4)OCCO5)c3n2)cc1` has a neurite formation score (Neuro-2a [1]) of 3.54 and a neurite formation score (Neuro-2a [2]) of 4.75.

For `CC(C)(C)c1nc(-c2cccc(NS(=O)(=O)c3c(F)cccc3F)c2F)c(-c2ccnc(N)n2)s1`, the neurite formation score (Neuro-2a [1]) was 5.02 and 5.29 and the neurite formation score (Neuro-2a [2]) was 5.25.

Compound `CNC(=O)c1cc(Oc2ccc3nc(N[C@@H]4CCCC[C@H]4O)sc3c2)ccn1` has a neurite formation score (Neuro-2a [1]) of 3.21 and a neurite formation score (Neuro-2a [2]) of 4.75.

Work on `CCCNC(=O)Nc1ccc(Oc2ncnc3cc(OC)c(OC)cc23)cc1Cl` yielded a neurite formation score (Neuro-2a [1]) of 5.57 and a neurite formation score (Neuro-2a [2]) of 5.54.

Compound `O=C(COc1ccc(Cl)cc1)NC1CCC(NC(=O)COc2ccc(Cl)cc2)CC1` (stereo not drawn) [ISRIB (trans-isomer)] has a neurite formation score (Neuro-2a [1]) of 4.54 and a neurite formation score (Neuro-2a [2]) of 4.42.

`COc1cc(N2CCC(N)CC2)ccc1Nc1ncc(Cl)c(-c2c[nH]c3ccccc23)n1` showed a neurite formation score (Neuro-2a [1]) of 4.63 and a neurite formation score (Neuro-2a [2]) of 4.92.

In the case of `CN1CCN(Cc2ccc(-c3cnc4[nH]cc(-c5ccc6[nH]ccc6c5)c4c3)cc2)CC1`, the neurite formation score (Neuro-2a [1]) was 4.54 and the neurite formation score (Neuro-2a [2]) was 4.42.

Work on `Nc1nc(N)c(N=O)c(OCC2CCCCC2)n1` yielded a neurite formation score (Neuro-2a [1]) of 4.57 and a neurite formation score (Neuro-2a [2]) of 4.71.

In the case of `NC(=O)c1cccc(-c2cc(Nc3ccc(OC(F)(F)F)cc3)ncn2)c1`, the neurite formation score (Neuro-2a [1]) was 5.14 and the neurite formation score (Neuro-2a [2]) was 3.76.

In the case of `Cc1cc(O)c2c(c1)C(=O)c1cccc(O)c1C2=O` [Chrysophanol], the neurite formation score (Neuro-2a [1]) was 4.8 and the neurite formation score (Neuro-2a [2]) was 4.76.

Work on `COc1cc2c(Oc3ccc4[nH]c(C)cc4c3F)ncnc2cc1OCCCN1CCCC1` [Cediranib (AZD217)] yielded a neurite formation score (Neuro-2a [1]) of 3.91 and a neurite formation score (Neuro-2a [2]) of 4.71.

`FC(F)(F)c1ccc(CNc2ccc(Cc3c[nH]c4ncccc34)cn2)cc1` was tested, and the neurite formation score (Neuro-2a [1]) was 3.54 and the neurite formation score (Neuro-2a [2]) was 5.08.

Reference: the supplement of paper PMC8047044
